# Measurements taken from PubChem BioAssay (NCATS).
# Records with an inconclusive call do not appear. Values without a mark were called inactive. Active and inactive are the calls of the source. Calls come from the whole dose curve; as a rule, active = well fitted inhibition curve with a large enough effect; inconclusive = small, poorly fitted or top-dose-only effect; inactive = flat fitted curve, though single readings scatter. Where a SMILES comes first, the peptide text is derived from it. The star is where a group is joined. βNA = c1ccc2cc(N*)ccc2c1; Cbz = O=C(OCc1ccccc1)*
# Key:
# CRL-7250 = normal cell line; test: Cytotoxic Profiling of Annotated Libraries Using Quantitative High-Throughput Screening (AID 1296008); conditions: Five cell lines viability, CellTiter-Glo ATP luminescence, 48-72 h; max response: stronger effect = lower value; note: potency is the fitted concentration of half-maximal effect; for max response: % is set by controls: 0 for no effect and ±100 for the full control effect
# Method in brief: (§1)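 Cytotoxicity was measured as CellTiter-Glo ATP luminescence, read after 10 min at room temperature. Compound treatment of the cells lasted 48 or 72 hr at 37 degrees Celsius in a qHTS format.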
# HEK293 = test: as above; conditions: Five cell lines viability, CellTiter-Glo ATP luminescence, 48-72 h; max response: stronger effect = lower value
# Method in brief: as §1
# HaCat [1] = test: as above; conditions: Five cell lines viability, CellTiter-Glo ATP luminescence, 48-72 h; max response: stronger effect = lower value
# Method in brief: as §1
# KB-3-1 = test: as above; conditions: Five cell lines viability, CellTiter-Glo ATP luminescence, 48-72 h; max response: stronger effect = lower value
# Method in brief: as §1
# NIH3T3 = test: as above; conditions: Five cell lines viability, CellTiter-Glo ATP luminescence, 48-72 h; max response: stronger effect = lower value
# Method in brief: as §1
# HACAT [2] = test: qHTS assay to identify novel small-molecules to repurpose for Merkel cell carcinoma treatment (AID 1296009); conditions: MCC and control cell lines, CellTiter-Glo viability, 72 h; at 44.8 µM (top of the series) unless noted
# Method in brief: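 After compound transfer in DMSO, plates were kept 72 hr at 37 degree celsius. Luminescent ATP signal from CellTiter-Glo served as viability measure, normalized against DMSO and no-cell controls.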
# Note: nearly all actives have a fitted effect of over 60% in size.
Compound,max response (CRL-7250) [%],max response (HEK293) [%],outcome (HaCat [1]),outcome (KB-3-1),max response (NIH3T3) [%],outcome (HACAT [2]),outcome (CRL-7250),outcome (NIH3T3),max response (KB-3-1) [%],Potency (HEK293)
CC(=O)OC/C(=C/C(=O)O)CC[C@@H]1C(CO)=CC[C@@H]2C(C)(C)CCC[C@@]12C,1.35,1.68,inactive,inactive,-1.93,inactive,–,–,–,–
CO[C@H]1c2cc(C(C)C)c(O)c(O)c2[C@@]23CCCC(C)(C)C2[C@@H]1OC3=O (some centres not stated),–,-7.48,inactive,inactive,–,inactive,inactive,inactive,–,–
COc1cc(CO)ccc1O[C@@H]1O[C@H](CO)[C@@H](O)[C@H](O)[C@H]1O,-0.424,-18.7,inactive,–,–,inactive,–,inactive,5.53,–
C/C=C/C=C/C=C/C(=O)OC1C=C2C(O)OC(=O)[C@]2(O)[C@@]2(C)CCCC(C)(C)[C@H]12 (some centres not stated),-0.551,4.05,inactive,–,3.08,inactive [at 17.4 µM],–,–,4.24,–
COc1cc(C)c(C(=O)NC2C(C)OC(OC3CCC(C)C4C3C=C(C)C3/C(C)=C\CC/C(C)=C/C5(C)C=C(C(=O)O)C(C)CC56OC(=O)/C(=C(\O)C34C)C6=O)C(O)C2(C)O)c(O)c1 (configuration not stated),-0.565,-0.938,inactive,–,–,inactive [at 9.27 µM],–,inactive,-0.929,–
CC(C)[C@](O)(c1ccc2cc(OC(F)F)c(OC(F)F)cc2c1)c1cn[nH]n1,–,-21.3,inactive,–,1.17,inactive,inactive,–,-6.26,–
N=C(N)c1ccc2nc(-c3cc(CC(=O)NC(CC(=O)O)C(=O)O)cc(-c4cc(S(N)(=O)=O)ccc4O)c3O)[nH]c2c1 (configuration not stated),-1.88,1.8,inactive,inactive,-8.69,inactive,–,–,–,–
CC(C)=CCC[C@](C)(O[C@@H]1O[C@H](CO[C@@H]2O[C@@H](CO)[C@H](O)[C@H]2O)[C@@H](O)[C@H](O)[C@H]1O)[C@H]1CC[C@]2(C)[C@@H]1[C@H](O)C[C@@H]1[C@@]3(C)CC[C@H](O[C@@H]4O[C@H](CO)[C@@H](O)[C@H](O)[C@H]4O[C@@H]4O[C@H](CO)[C@@H](O)[C@H](O)[C@H]4O)C(C)(C)[C@@H]3CC[C@]12C,2.09,-3.56,inactive,inactive,-28.7,inactive [at 17.4 µM],–,–,–,–
COC(=O)C(CC1CCCC1)c1ccc(S(C)(=O)=O)cc1 (configuration not stated),–,0.176,inactive,inactive,2.5,inactive,inactive,–,–,–
Cc1c(F)cc(C(=O)NC2CC2)cc1-c1ccc(C(=O)NCC(C)(C)C)cn1,–,-4.94,inactive,–,-1.86,inactive,inactive,–,4.19,–
COC(=O)c1[nH]c(=O)c2ccccc2c1-c1ccc[nH]1,–,–,inactive,inactive,–,inactive,inactive,inactive,–,20.6 µM (active)
Cc1oc2nc3c(c(NC(=O)CN4CCCC4=O)c2c1C)CCCC3,3.82,-1.01,inactive,–,–,inactive,–,inactive,8.69,–
CCC(C)C(=O)O[C@H]1[C@@H](O[C@H]2O[C@H](CO)[C@@H](O)[C@H](O)[C@H]2O)O[C@H](CO)[C@@H](O)[C@@H]1O (some centres not stated),-1.24,-6.33,inactive,–,2.16,inactive [at 17.4 µM],–,–,-0.199,–
CC1CCC2(C(=O)O)CCC3(C)C(=CCC4C5(C)C[C@@H](O)[C@@H](O)C(C)(CO)C5CCC43C)C2C1(C)O (some centres not stated),-2.68,-0.908,inactive,inactive,–,inactive [at 17.4 µM],–,inactive,–,–
CC(C)CC(NC(=O)OCc1ccccc1)C(=O)NC(CC(C)C)C(=O)NC(CCC(=O)O)C(=O)Nc1ccc2ccccc2c1 (stereo not drawn) (Cbz-Leu-Leu-Glu-βNA; configuration not given here),-12.3,-0.688,inactive,inactive,–,inactive,–,inactive,–,–
CC1=C2C[C@H]3OC(=O)[C@H](O)[C@@]4(O)[C@@H](C)[C@@H](O)[C@H](O)C([C@@]2(C)[C@H](O)[C@@H](O)C1)[C@@]34C (some centres not stated),-2.09,-1.6,inactive,–,2.2,inactive,–,–,9.81,–
CCOc1ccc(-c2cc(NC(=O)c3c(F)cccc3F)c(C(=O)O)s2)cc1,-4.12,1.07,inactive,–,-24.8,inactive,–,–,-17.4,–
